Test results published in PubChem BioAssay (Tox21).
Several values for one entry are separate records, joined by “and”; a condition that tells them apart may be missing. Equal entries are not always repeated. Inconclusive results are not listed. Values without a mark were called inactive. Activity calls are given as the source filed them. The call rests on the fitted dose curve; in most records, active means well fitted cell-killing curve with a large enough effect in the repeat runs; inconclusive means weak or mixed curves, or effect the other way; inactive means flat fitted curve, though single readings scatter.

Assay: cAMP Responsive Elements (CRE) small molecule agonists, cell-based qHTS assay: qHTS cell viability counter screen (AID 2060914);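 further: viability read after 3 h of compound exposure; nearly all actives have a fitted effect of over 50% in size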
Conditions: CRE-bla HEK293T viability, CellTiter-Glo luminescence, 5 h; series mostly up to 92.4 µM; activity change, negative = cytotoxicity: at the top concentration
Text: National Center for Advancing Translational Sciences [NCATS]
Division of Preclinical Innovation [DPI]
U.S. Environmental Protection Agency [EPA]
National Institutes of Environmental Health Sciences [NIEHS]
National Toxicology Program [NTP]
U.S. Food and Drug Administration [FDA]
CREB (cyclic-AMP Responsive Element Binding Protein) is a cellular transcription factor. It binds to certain DNA sequences called cAMP Responsive Elements (CRE) and regulates the transcription of the genes. […] This cell line can be used to find agonists/antagonists of the cyclic AMP signaling pathway. The activation of the report gene under culture conditions can be detected by fluorescence intensity. This cell line has been used to screen the Tox21 10K compound library to identify agonists that induce oxidative stress. The cytotoxicity of the Tox21 compound library against the CRE-bla cell line was tested in parallel by measuring the cell viability using CellTiter-Glo assay (Promega, Madison, WI) in the same wells.
Tox21 Assay Protocol Summary:
CRE-bla Hek 293T cells were suspended in assay medium (DMEM containing 10% dialyzed FBS, 0.1 mM NEAA, 1 mM sodium pyruvate and 25 mM HEPES) and dispensed at 2,000 cells/5 uL /well into 1536-well black wall/clear bottom plates using a Multidrop Combi (ThermoFisher Scientific, Waltham, MA) dispenser. After the assay plates were incubated at 37 C/5% CO2 for 18 hrs, 23 nL of compounds dissolved in DMSO, positive controls or DMSO only was transferred to the assay plate by a pintool workstation (Kalypsys, San Diego, CA). After the plates were incubated at 37 C/5% CO2 for 3 hrs, 1 uL of LiveBLAzer B/G FRET substrate (Invitrogen, Carlsbad, CA) was added to each well using Bioraptr Flying Reagent Dispenser (FRD, Aurora Discovery, San Diego, CA). The plates were incubated at room temperature for 2 h, then fluorescence intensities were measured using an Envision plate reader (PerkinElmer, Shelton, CT) at Excitation 405nm, Emission 460nm and 530nm. The % activity was determined from the ratio of 460nm/530nm. For cell viability readout that measures cytotoxicity, 4 uL /well of CellTiter-Glo reagent was added into the assay plates using Bioraptr FRD. After 30 min incubation at room temperature, the luminescence intensity in the assay plates was measured using a ViewLux (PerkinElmer, Shelton, CT) plate reader.
On the % scale 0 is the no-effect control and ±100 the full control effect; potency means the concentration at half of the fitted maximal effect.

| Structure (SMILES) | activity change, negative = cytotoxicity | Potency |
| --- | --- | --- |
| CN(N=O)c1ccc([N+](=O)[O-])cc1 | -2.18% |  |
| Cc1cc(Cl)ccc1OC(C)C(=O)O (stereo not given) |  | inactive |
| CC1(C)[C@H](/C=C2\CCSC2=O)[C@@H]1C(=O)OCc1coc(Cc2ccccc2)c1 | -14.7% |  |
| CC(C)(COCC1CO1)COCC1CO1 (stereo not given) | -0.714% |  |
| Oc1ccccc1-c1ccccc1 |  | inactive |
| CN1CSC(=S)N(C)C1 |  | inactive |
| Nc1ncn[nH]1 |  | inactive |
| CN1C(=O)CN=C(c2ccccc2)c2cc([N+](=O)[O-])ccc21 | -1.99% [at 42.5 µM] |  |
| [CH3][Sn]([Cl])([Cl])[Cl] |  | inactive |
| Oc1ccc2ccc3cccc4ccc1c2c34 | 0.228% |  |
| NNCCO | -1.73% |  |
| CC(C)CC(C)N (stereo not given) | -1.98% |  |
| O=C(Cl)/C=C/C(=O)Cl | 8.43% |  |
| O=C(N[C@H]1CN2CCC1CC2)c1cc2ccoc2cn1 | 17% |  |
| O=c1oc2ccccc2c(O)c1C1CCCc2ccccc21 (stereo not given) | 6.48% |  |
| CCCC[N+]1(C)CCCCC1 |  | inactive |
| COC(=O)c1ccccc1S(=O)(=O)NC(=O)Nc1nc(C)cc(C)n1 | 1.42% |  |
| CNC |  | inactive |
| COC[C@@H](NC(C)=O)C(=O)NCc1ccccc1 | -25.1% [at 42.5 µM] |  |
| CN(C)C(=S)SSC(=S)N(C)C |  | 12 µM (active) and 27.3 µM (active) and 16.8 µM (active) |

| Structure (SMILES) | activity change, negative = cytotoxicity | Potency |
| --- | --- | --- |
| C#CC(C)(C)NC(=O)c1cc(Cl)cc(Cl)c1 |  | inactive |
| Cc1c(COC(=O)[C@@H]2[C@H](/C=C(\Cl)C(F)(F)F)C2(C)C)cccc1-c1ccccc1 |  | inactive |
| CCOC(=O)Nc1cccc(OC(=O)Nc2ccccc2)c1 | 7.77% |  |
| COc1nc(C)nc(NC(=O)NS(=O)(=O)c2ccccc2Cl)n1 | 3.09% |  |
| O=c1[nH]c2cc(Cl)ccc2n1C1CCNCC1 | -5.35% [at 42.5 µM] |  |
| Cc1ccc(N)c(C)c1 |  | inactive |
| N#CCC#N | 1.34% |  |
| CC(C)N(C(=O)CCl)c1ccccc1 |  | inactive |
| O=C(O)c1nn(Cc2ccc(Cl)cc2Cl)c2ccccc12 |  | inactive |
| O=[N+]([O-])c1cccc2cccc([N+](=O)[O-])c12 | 9.44% |  |
| CCCCCCCCCCCCCCCCCC(=O)O |  | inactive |
| CCCCC(CC)COC(=O)OOC(C)(C)C (stereo not given) | 10.5% |  |
| NC(=O)CN1CCCC1=O |  | inactive |
| COP(=O)(OC)OC=C(Cl)Cl |  | inactive |
| C[C@]12CC[C@H]3[C@@H](CCC4=CC(=O)CC[C@@H]43)[C@@H]1CC[C@@H]2OC(=O)CCc1ccco1 | 2.74% [at 42.5 µM] |  |
| Cc1ccc2cc3c(ccc4ccccc43)c3c2c1CC3 | 2.35% [at 42.5 µM] |  |
| CC(=O)c1cc2c(cc1C)C(C)(C)C(C)CC2(C)C (stereo not given) | -17.2% |  |
| N#Cc1ccccn1 |  | inactive |
| N#Cc1cccc(C#N)c1 |  | inactive |
| CN1CC[C@]23c4c5ccc(O)c4O[C@H]2[C@@H](O)C=C[C@H]3[C@H]1C5 | 1.45% |  |
